FBW7 activator: human FBW7 E3 ligase activation, primary screen; AlphaScreen FBW7–phospho-cyclin E peptide binding, activator screen; 650,000 compounds, 0.13% hits; normalized activity (activation), % at 26.1 µM; in the data active means normalized activity above about 1.9%;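 further: purified mutant Fbw7 with reduced substrate affinity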
TEAD-YAP inh: TEAD-YAP interaction inhibition; HEK-TIYL cells, TEAD-Gal4/YAP UAS-luciferase luminescence; inhibition, % at 9.12 µM; 640,000 compounds, 1.4% hits; in the data active means inhibition above about 32%;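 further: 0% = median of test compound wells and 100% = reference inhibitor wells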
GPR151 ag: human GPR151 activation; Q8TDV0; PathHunter beta-arrestin GPR151 cells, luminescence; activation, % at 11.2 µM; 650,000 compounds, 1% hits; AID 1508602; in the data active means activation above about 4.9%;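 further: 0% = median of compound wells and 100% = cells with positive control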
MITF primary: inhibitors of human MITF; 650,000 compounds, 0.91% hits; AlphaScreen MITF homodimerization, bead proximity signal; inhibition, % at 2.6 µM; O75030; in the data active means inhibition above about 50%;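 further: 0% = vehicle wells with protein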
Target sequence (O75030 whole entry, looked up): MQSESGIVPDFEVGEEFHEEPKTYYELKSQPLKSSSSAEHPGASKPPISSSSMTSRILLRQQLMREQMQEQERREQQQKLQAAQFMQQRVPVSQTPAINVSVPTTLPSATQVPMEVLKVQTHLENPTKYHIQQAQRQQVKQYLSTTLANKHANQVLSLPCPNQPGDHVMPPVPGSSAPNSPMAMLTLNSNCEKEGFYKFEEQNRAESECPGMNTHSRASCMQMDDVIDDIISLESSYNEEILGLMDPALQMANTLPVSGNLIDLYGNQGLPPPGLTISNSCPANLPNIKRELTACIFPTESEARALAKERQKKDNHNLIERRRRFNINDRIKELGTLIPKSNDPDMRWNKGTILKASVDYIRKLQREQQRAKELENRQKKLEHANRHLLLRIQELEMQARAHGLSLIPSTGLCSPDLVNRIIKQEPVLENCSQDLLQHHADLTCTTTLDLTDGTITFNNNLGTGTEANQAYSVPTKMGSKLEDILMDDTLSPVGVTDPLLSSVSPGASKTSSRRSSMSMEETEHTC
GPR151 confirm: confirmation of human GPR151 activators; shares compounds with GPR151 ag; GPR151 PathHunter beta-arrestin cells, luminescence, 90 min; % of EA-reagent control over plate median; activation, % at 11.2 µM; 6,700 tested, under 10 active; AID 1508609;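 active means mean percent activation across replicates above the confirmation screen cutoff of 4.91%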
GPR119 counter: GPR119 activation, counter-screen for GPR151 activators | shares compounds with GPR151 ag | GPR119 PathHunter beta-arrestin cells, luminescence, 90 min; 0 = compound-well median, 100 = enzyme-acceptor control | 6,700 compounds, 0.3% hits | AID 1508611 | activation, % at 11.2 µM;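 active means mean percent activation in the counterscreen above 29.09%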;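 further: counterscreen on off-target GPR119 to flag nonselective hits from the GPR151 activator screen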
Numbers without * were called inactive; . = not tested or not shown; ! = repeats disagree. Only some compounds are listed: those with a hit (about 3.4% of all), similar ones and a draw of the others.

SMILES | FBW7 activator | TEAD-YAP inh | GPR151 ag | MITF primary | GPR151 confirm | GPR119 counter
O=C(CSc1nc2ccc(NC(=O)c3ccccc3Cl)cc2s1)Nc1ccccc1 | -0.2 | -40.9 | -0.2 | -2.2 | . | .
CCN1CCSc2ccc(C(=O)N3CCCC3)cc21 | 0.6 | -1.5 | -0.5 | -6.3 | . | .
CCN1CCN(c2ncnc3sc(C(=O)Nc4cnc5ccccc5c4)c(C)c23)CC1 | -0.1 | -18.1 | 5.3* | 9.4 | 0.0 | 11.9
Cn1ccnc1SCc1cc(=O)c(OC(=O)c2ccccc2[N+](=O)[O-])co1 | 0.5 | 6.2 | 5.8* | 12.3 | -0.5 | 0.4
CC12CCC(C(=O)NCc3ccccc3)(OC1=O)C2(C)C (stereo unspecified) | -0.1 | 7.1 | 5.3* | -14.8 | 0.4 | 7.4
CCc1ccccc1NS(=O)(=O)c1ccc2c(c1)OCCN2C | 0.0 | 2.3 | 1.3 | 3.4 | . | .
CC(=O)N1CCc2cc(Br)cc(S(=O)(=O)N3CCC(O)(c4cccc(C(F)(F)F)c4)CC3)c21 | 0.3 | 2.1 | 4.9* | -2.5 | -0.6 | 11.3
COc1ccc(CN2CCC3(CC2)CC3C(=O)N2CCCN(C)CC2)cc1C (stereo unspecified) | -0.2 | 0.9 | -0.3 | -15.1 | . | .
COC(=O)CCCC(=O)Nc1cccc(Cl)c1 | -0.1 | -7.0 | -2.0 | 2.4 | . | .
Nc1nc(SCc2ccc(F)cc2)nn1CC(=O)Nc1ccccc1F | -0.1 | -3.8 | 6.3* | 25.7 | 0.3 | -4.9
O=C(/C(Cl)=C/NCCc1c[nH]c2ccccc12)C(F)(F)F | -0.2 | 10.7 | -0.3 | -6.3 | . | .
O=C(COc1ccccc1[N+](=O)[O-])Nc1ccccc1Cl | 0.0 | -49.5 | -0.1 | 17.6 | . | .
O=C(CSc1ncc(-c2cccc(Br)c2)o1)Nc1ccc(F)cc1F | -0.1 | 5.6 | 9.3* | -3.4 | -3.9 | -11.8
COc1ccc(Cc2nnc(SCC(=O)Nc3ccc(F)cc3)o2)cc1 | 0.3 | 1.6 | -0.3 | -2.4 | . | .
Cc1ncn(-c2ccc(Nc3nccc(-c4ccc(S(C)(=O)=O)c(N5CCCC(O)C5)c4)n3)cc2)n1 (stereo unspecified) | 0.0 | 2.2 | 0.4 | 5.9 | . | .
Cc1ccccc1N1CCN(C2=NC(=O)/C(=C\c3ccccc3OC(C)C)S2)CC1 | 0.0 | -0.2 | 0.2 | -1.3 | . | .
C=CCOc1ccc(/C(O)=C2/C(=O)C(=O)N(CCN(CC)CC)C2c2ccc(C)cc2)c(C)c1 (stereo unspecified) | 0.1 | 4.6 | 7.1* | -6.9 | -0.2 | -3.3
COc1ccc(C(C)(C)C)cc1NC(=O)COn1nnc2ccc(C(F)(F)F)cc21 | 0.1 | 14.8 | 5.1* | -8.5 | -0.2 | 4.9
COc1ccc(OC)c(N2C(=O)C3CC(C)=C(C)CC3C2=O)c1 (stereo unspecified) | 0.0 | -0.9 | -1.2 | 4.5 | . | .
O=C(COc1ccc(Cl)cc1)Nc1ccccn1 | 0.1 | 48.6* | 9.2* | -20.5 | 0.5 | -51.2
Cc1ccc(N2CC(=O)Nc3c(sc4nc(C)cc(C)c34)C2=O)cc1 | -0.5 | 3.0 | 1.8 | -6.2 | . | .
Cc1ccccc1-c1nc(CS(=O)(=O)CC(=O)N2CCCC2)c(C)o1 | 0.7 | 10.5 | -0.6 | 11.9 | . | .
O=C1N=C(N2CCCC2)S/C1=C/c1ccc(O)cc1 | -0.1 | 12.9 | 0.4 | 2.9 | . | .
CCn1c(SCc2cccc(Br)c2)nnc1-c1cnccn1 | -0.1 | -5.2 | 7.4* | 4.2 | 0.4 | -1.2
O=C(CSc1nc2ccc([N+](=O)[O-])cc2[nH]1)Nc1ccc(F)cc1 | 0.1 | 7.5 | 1.0 | 14.1 | . | .
SMILES | FBW7 activator | TEAD-YAP inh | GPR151 ag | MITF primary | GPR151 confirm | GPR119 counter
COC(=O)CSC1=C(C#N)C(c2ccccc2C)CC(=O)N1 (stereo unspecified) | 0.2 | 6.7 | -1.1 | -8.8 | . | .
CN1C(=O)c2ccc(C(=O)Nc3ccc(Br)cc3C(=O)O)cc2C1=O | -0.2 | 8.6 | 7.9* | -1.9 | -0.3 | 2.0
CCOc1ccccc1C(=O)Nc1nc2ccc(S(=O)(=O)N3CCCC3)cc2s1 | 0.0 | -3.5 | -1.5 | 27.4 | . | .
COCc1nnc(NC(=O)C2CCCCC2)s1 | 0.3 | -6.8 | 6.4* | 13.0 | -1.1 | -9.7
COc1ccc(NC(=S)NNS(=O)(=O)c2cccc([N+](=O)[O-])c2)cc1 | -0.2 | -11.1 | 4.9* | -23.7 | 0.1 | -13.2
COc1ccc(Cl)cc1N1C(=O)C2CC(C)=C(C)CC2C1=O (stereo unspecified) | -0.1 | 14.9 | 6.8* | -5.3 | -0.4 | -5.8
CCOC(=O)c1c(NC(=O)CN2CCOCC2)sc(C(C)=O)c1C | 0.1 | 6.7 | 8.4* | 23.9 | -0.1 | 9.0
COc1cc(C2NC(=O)c3c(sc4c3CCN(C)C4)N2)ccc1O (stereo unspecified) | -0.1 | 15.8 | -0.1 | 2.7 | . | .
COc1cc(NC(=O)Cc2ccc(F)cc2)c(OC)cc1Cl | 0.8 | -4.8 | 5.0* | 2.2 | 0.3 | -4.9
COC(=O)c1ccc(C2NC(=O)NC(O)(C(F)(F)F)C2C(=O)c2ccc(F)cc2)cc1 (stereo unspecified) | 0.0 | -3.2 | 6.2* | -7.3 | 0.6 | 1.6
Cc1cc(C)c2nc3c(cc2c1)CN(Cc1ccco1)C(=O)CO3 | -0.1 | -11.6 | 0.7 | 4.1 | . | .
COc1ccc(C(=O)O/N=C(\N)c2ccc(OC)c(OC)c2)c(OC)c1 | 0.0 | -23.9 | 0.2 | 1.2 | . | .
Cc1cc(C(=O)Nc2ccc3ccccc3c2)oc1C | -0.1 | -18.1 | -1.9 | 9.2 | . | .
Nc1c(C(=O)Nc2ccccc2)nnn1Cc1ccc(Cl)cc1 | 0.1 | 2.9 | 0.4 | 6.7 | . | .
N#Cc1ccc(/C=N/NC(=O)CCc2ccccc2)cc1 | 0.1 | 7.1 | 6.0* | 4.6 | -0.4 | 6.7
CCN(CC)c1nc(Nc2ccc(N3CCOCC3)cc2)nc(Nc2nc3ccccc3n2C)n1 | -0.3 | 22.5 | -0.5 | -0.7 | . | .
O=C(CCl)N1CCCc2ccccc21 | -0.6 | 17.1 | 11.0* | -5.0 | -0.3 | 2.2
COc1ccc(-c2cc(C(F)(F)F)n3nc(C(=O)N4CCC(C)CC4)cc3n2)cc1 | 0.1 | -10.9 | 1.0 | 10.7 | . | .
CN1CCN(c2ccc(/C=C3/SC(=S)NC3=O)cc2[N+](=O)[O-])CC1 | -0.1 | -3.6 | 0.2 | 0.7 | . | .
CCN1CCCC1CNC(=O)CCC(=O)N1CCOc2ccc(C)cc21 (stereo unspecified) | 0.5 | -3.4 | -0.6 | 13.8 | . | .
C=CCn1c(SCC(N)=O)nnc1-c1ccc(Br)cc1 | 0.6 | 0.5 | 6.2* | 19.4 | -1.2 | -10.9
Cc1ccc(OCC(=O)N(C)C2CCCCC2)cc1C | -0.2 | -73.1 | 5.0* | -5.0 | -0.9 | 6.9
CCN(c1cccc(C)c1)c1ncnc2c1cnn2-c1ccc(OC)cc1 | 0.0 | -6.2 | 0.1 | -5.0 | . | .
COc1ccccc1C(=O)Nc1nc(-c2ccccc2)cs1 | -0.1 | -71.2 | -0.2 | -4.8 | . | .
COc1ccccc1NS(=O)(=O)c1ccc(SC)cc1 | 0.2 | 2.1 | 6.3* | 4.0 | -0.6 | 0.1
COC(=O)c1c(-c2ccccc2)csc1NC(=O)CSc1nnc2cc(C)c3ccccc3n12 | 0.0 | -15.0 | -0.8 | -1.1 | . | .
COC(=O)C1=CN(CC2CCCO2)C=C(C(=O)OC)C1c1cccc(O)c1 (stereo unspecified) | 0.0 | 2.5 | 0.3 | 10.9 | . | .

Screening data as filed in PubChem.
